Test results as given in PubChem BioAssay (Tox21).
Inconclusive results are not listed. Active and inactive are the calls of the source. Unless noted, calls follow the shape of the full dose curve.

Legend:
[1] = qHTS assay to identify small molecule antagonists of the vitamin D receptor (VDR) signaling pathway - cell viability counter screen (AID 743225; active = well fitted cell-killing curve with a large enough effect in the repeat runs; also: % is scaled to controls: 0 for no effect and ±100 for the full control effect; nearly all actives have a fitted effect of over 50% in size)
Summary of the method: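 Cytotoxicity counter screen read by CellTiter-Glo luminescence (30 min, room temperature) in the same wells as the VDR-bla antagonist readout. HEK 293T VDR-UAS-bla cells had 16 h at 37C with compound and 3 nM (final) 1-alpha,25-dihydroxyvitamin D3, then 2 h with FRET substrate.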

[2] = qHTS assay to identify small molecule agonists of the NFkB signaling pathway (AID 1159509; active = well fitted curve in the direction sought with a large enough effect in the signal ratio in the repeat runs, not every such curve was filed as active; the % refers to the signal ratio; also: series mostly up to about 61 µM; % is scaled to controls: 0 for no effect and ±100 for the full control effect)
Summary of the method: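 NFkB-bla ME-180 cells with a beta-lactamase reporter under an NF-kB response element were plated overnight, treated with compounds in DMSO for 5 hr at 37 C, then loaded with FRET substrate for 1.5 hr at room temperature.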

[3] = qHTS assay to identify small molecule agonists of the NFkB signaling pathway - cell viability counter screen (AID 1159515); also: series mostly up to about 61 µM; % is scaled to controls: 0 for no effect and ±100 for the full control effect; nearly all actives have a fitted effect of over 55% in size
Summary of the method: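 Using the same wells as the NFkB reporter read, ME-180 NFkB-bla cells given compounds for 5 hr were assessed for viability via CellTiter-Glo, with luminescence taken after a 30 min room-temperature incubation.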

[4] = qHTS assay to identify small molecule agonists of the endoplasmic reticulum stress response signaling pathway (AID 1159516; active = well fitted activation curve with a large enough effect in the signal ratio in the repeat runs, not every such curve was filed as active; the % refers to the signal ratio; also: % is scaled to controls: 0 for no effect and ±100 for the full control effect)
Summary of the method: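 An ESRE-bla HeLa cell assay: compounds were pin-transferred from DMSO onto overnight-plated cells and left 5 hr at 37 C. Substrate was then loaded for 2 hr at room temperature before reading fluorescence at 460 nm and 530 nm.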

[5] = qHTS assay to identify small molecule agonists of the endoplasmic reticulum stress response signaling pathway - cell viability counter screen (AID 1159517);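 also: HeLa cells carrying an ER stress response element beta-lactamase reporter; series mostly up to about 61 µM; % is scaled to controls: 0 for no effect and ±100 for the full control effect; nearly all actives have a fitted effect of over 50% in size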
Summary of the method: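 Counter-screen wells were identical to the reporter wells. Cells were plated at 1,500 per well and dosed for 5 hr, then read for luminescence 30 min after CellTiter-Glo addition.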

[6] = qHTS assay to identify small molecule antagonists of the retinoid-related orphan receptor gamma (ROR-gamma) signaling pathway - cell viability counter screen (AID 1159520; active = well fitted cell-killing curve with a large enough effect in the repeat runs; also: % is scaled to controls: 0 for no effect and ±100 for the full control effect; nearly all actives have a fitted effect of over 50% in size)
Summary of the method: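 Tet-on ROR gamma CHO cells were given compounds for 2 hr, then doxycycline hyclate at 1 uM final, and incubated 16 hr at 37 C. Viability was measured as ATP content by CellTiter-Glo luminescence.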

[7] = qHTS assay to identify small molecule agonists of the AP-1 signaling pathway - cell viability counter screen (AID 1159525); also: nearly all actives have a fitted effect of over 55% in size
Summary of the method: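 AP-1-bla ME-180 cells in Opti-MEM with 0.5% dialyzed FBS, compound exposure 5 h at 37 C in 15-point titration. Viability read in the same wells as ATP content by CellTiter-Glo luminescence, normalised to tetra-n-octylammonium bromide and DMSO controls.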

[8] = qHTS assay to identify small molecule agonists of the AP-1 signaling pathway (AID 1159526); also: % is scaled to controls: 0 for no effect and ±100 for the full control effect
[9] = biological target: Retinoic acid receptor RXR-alpha (Homo sapiens) (UniProt P19793); test: qHTS assay to identify small molecule agonists of the RXR signaling pathway (AID 1159527); also: % is scaled to controls: 0 for no effect and ±100 for the full control effect; nearly all actives have a fitted effect of over 35% in size
Summary of the method: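 Agonist-mode beta-lactamase reporter assay: HEK 293T RXR-alpha-UAS-bla cells treated 16 hr at 37 C with compounds, 9-cis retinoic acid as positive control. LiveBLAzer FRET substrate, 405 nm excitation, 460/530 nm emission.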

Retinoic acid receptor RXR-alpha (Homo sapiens), sequence (P19793 whole entry, looked up): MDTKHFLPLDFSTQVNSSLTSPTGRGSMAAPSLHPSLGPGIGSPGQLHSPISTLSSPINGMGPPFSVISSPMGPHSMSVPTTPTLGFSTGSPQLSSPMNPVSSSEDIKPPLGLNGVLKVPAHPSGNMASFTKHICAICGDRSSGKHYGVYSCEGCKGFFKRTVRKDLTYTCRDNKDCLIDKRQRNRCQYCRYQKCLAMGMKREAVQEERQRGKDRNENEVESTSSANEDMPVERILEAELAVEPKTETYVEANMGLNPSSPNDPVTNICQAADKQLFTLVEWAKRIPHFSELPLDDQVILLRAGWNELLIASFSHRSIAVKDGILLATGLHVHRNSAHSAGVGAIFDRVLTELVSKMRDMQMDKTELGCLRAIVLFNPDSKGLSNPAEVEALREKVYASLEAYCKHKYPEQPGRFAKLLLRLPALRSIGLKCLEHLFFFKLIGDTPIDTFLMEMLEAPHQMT

Nc1nccs1
inactive: Potency [1] | outcome [2] | outcome [3] | outcome [4] | outcome [5] | Potency [6] | outcome [7] | outcome [8] | Potency [9]

CN1CCCN=C1/C=C/c1cccs1
inactive: Potency [1] | outcome [2] | outcome [3] | outcome [4] | outcome [5] | Potency [6] | outcome [7] | outcome [8]

O=C(O)Cc1ccc(-c2ccccc2)cc1
inactive: Potency [1] | outcome [2] | outcome [3] | outcome [4] | outcome [5] | Potency [6] | outcome [7] | outcome [8]

Cc1cnc(C)c(C)n1
inactive: Potency [1] | outcome [2] | outcome [3] | outcome [4] | outcome [5] | Potency [6] | outcome [7] | outcome [8]

Brc1cc(-c2ccc(Br)c(Br)c2Br)cc(Br)c1Br
inactive: Potency [1] | outcome [2] | outcome [3] | outcome [4] | outcome [5] | Potency [6] | outcome [7] | outcome [8]

OCCSc1ccccc1
inactive: Potency [1] | outcome [2] | outcome [3] | outcome [4] | outcome [5] | Potency [6] | outcome [7] | outcome [8]

Cc1cc(O)c2c(O)c3c(O)cccc3cc2c1
inactive: Potency [1] | outcome [2] | outcome [3] | outcome [4] | outcome [5] | Potency [6] | outcome [7] | outcome [8]

CCOC(=O)C(C)Oc1ccc(Oc2nc3ccc(Cl)cc3o2)cc1 (configuration not stated)
inactive: Potency [1] | outcome [2] | outcome [3] | outcome [4] | outcome [5] | Potency [6] | outcome [7] | outcome [8]

Cn1c(=O)c2c(ncn2CC(=O)O)n(C)c1=O
inactive: Potency [1] | outcome [2] | outcome [3] | outcome [4] | outcome [5] | Potency [6] | outcome [7] | outcome [8] | Potency [9]

CC(C)CCCCCOC(=O)CCCCC(=O)OCCCCCC(C)C
inactive: Potency [1] | outcome [2] | outcome [3] | outcome [4] | outcome [5] | Potency [6] | outcome [7] | outcome [8]

CCOC(=O)[C@@H](C)Oc1ccc(Oc2nc3ccc(Cl)cc3o2)cc1
inactive: Potency [1] | outcome [2] | outcome [3] | outcome [4] | outcome [5] | Potency [6] | outcome [7] | outcome [8]

O=C(O)c1ccccc1NCCc1ccccc1
inactive: Potency [1] | outcome [2] | outcome [3] | outcome [4] | outcome [5] | Potency [6] | outcome [7] | outcome [8]

Cc1ccc(/C=N/n2c(-c3ccccc3)csc2=S)cc1
inactive: Potency [1] | outcome [2] | outcome [3] | outcome [4] | outcome [5] | Potency [6] | outcome [7] | outcome [8]

CN(C)C(=O)Nc1ccc(Oc2ccc(Cl)cc2)cc1
inactive: Potency [1] | outcome [2] | outcome [3] | outcome [4] | outcome [5] | Potency [6] | outcome [7] | outcome [8]

CC(=O)Nc1ccc(N)cc1
inactive: Potency [1] | outcome [2] | outcome [3] | outcome [4] | outcome [5] | Potency [6] | outcome [7] | outcome [8]

COc1ccc([C@@H]2Sc3ccccc3NC(=O)[C@@H]2O)cc1
inactive: Potency [1] | outcome [2] | outcome [3] | outcome [4] | outcome [5] | Potency [6] | outcome [7] | outcome [8]

CC(Cl)C(Cl)Cl (configuration not stated)
inactive: Potency [1] | outcome [2] | outcome [3] | outcome [4] | outcome [5] | Potency [6] | outcome [7] | outcome [8]

C/C=C/C=C/CCCCCCCO
inactive: Potency [1] | outcome [2] | outcome [3] | outcome [4] | outcome [5] | Potency [6] | outcome [7] | outcome [8]

CCCCOC(=O)CCS
inactive: Potency [1] | outcome [2] | outcome [3] | outcome [4] | outcome [5] | Potency [6] | outcome [7] | outcome [8]

Nc1c(I)cc(I)c(C(=O)N(CCC(=O)O)c2ccccc2)c1I
inactive: Potency [1] | outcome [2] | outcome [3] | outcome [4] | outcome [5] | Potency [6] | outcome [7] | outcome [8]

CC1CN(c2cc3c(cc2F)c(=O)c(C(=O)O)cn3-c2ccc(F)cc2F)CCN1 (configuration not stated)
inactive: viability change, negative = cytotoxic [1] 9.78% [at 6.95 µM] | activation [2] 0.411% [at 6.95 µM] | activity, negative = cytotoxic [3] 3.41% [at 6.95 µM] | activation [4] -0.328% [at 6.95 µM] | activity change, negative = cytotoxicity [5] 10.1% [at 6.95 µM] | activity, negative = cytotoxicity [6] 3.27% [at 8.39 µM] | viability change, negative = cytotoxic [7] -6.8% [at 6.97 µM] | activation [8] 2.03% [at 6.97 µM]

NC(=O)Nc1ccc(Cl)cc1
inactive: Potency [1] | outcome [2] | outcome [3] | outcome [4] | outcome [5] | Potency [6] | outcome [7] | outcome [8]

COc1cc2c(N3CCN(C(=O)Nc4ccc(OC(C)C)cc4)CC3)ncnc2cc1OCCCN1CCCCC1
inactive: Potency [1] | outcome [2] | outcome [3] | outcome [4] | outcome [5] | Potency [6] | outcome [7] | outcome [8] | Potency [9]

O=C(O)c1snc(Cl)c1Cl
inactive: Potency [1] | outcome [2] | outcome [3] | outcome [4] | outcome [5] | Potency [6] | outcome [7] | outcome [8]

CC(=O)CC(c1ccc([N+](=O)[O-])cc1)c1c(O)c2ccccc2oc1=O (configuration not stated)
inactive: Potency [1] | outcome [2] | outcome [3] | outcome [4] | outcome [5] | Potency [6] | outcome [7] | outcome [8]

CO/N=C1\CN(c2nc3c(cc2F)c(=O)c(C(=O)O)cn3C2CC2)CC1CN (configuration not stated)
inactive: Potency [1] | outcome [2] | outcome [3] | outcome [4] | outcome [5] | Potency [6] | outcome [7]

NC(=O)Cn1c(=O)cc(CCN2CCN(c3nccc4sccc34)CC2)c2ccc(F)cc21
inactive: Potency [1] | outcome [2] | outcome [3] | outcome [4] | outcome [5] | Potency [6] | outcome [7]
